Reference: ChEMBL document CHEMBL3988442, “University of Dundee, Small-Polar-MMV Screening Library” (2021)
For part of these data: Entries with a potency or affinity are not part of this list.

Legend:
Parameters in all cases: scale not given: direction of the effect not stated beside the values
[1] = biological target: Protein translocase subunit SecA (Escherichia coli (strain K12)) (UniProt P10408); assay: Assay to Identify E. coli SecA ATPase Inhibitors; assay type: functional; settings: 30 µM
Sequence of Protein translocase subunit SecA (Escherichia coli (strain K12)) (P10408 whole entry): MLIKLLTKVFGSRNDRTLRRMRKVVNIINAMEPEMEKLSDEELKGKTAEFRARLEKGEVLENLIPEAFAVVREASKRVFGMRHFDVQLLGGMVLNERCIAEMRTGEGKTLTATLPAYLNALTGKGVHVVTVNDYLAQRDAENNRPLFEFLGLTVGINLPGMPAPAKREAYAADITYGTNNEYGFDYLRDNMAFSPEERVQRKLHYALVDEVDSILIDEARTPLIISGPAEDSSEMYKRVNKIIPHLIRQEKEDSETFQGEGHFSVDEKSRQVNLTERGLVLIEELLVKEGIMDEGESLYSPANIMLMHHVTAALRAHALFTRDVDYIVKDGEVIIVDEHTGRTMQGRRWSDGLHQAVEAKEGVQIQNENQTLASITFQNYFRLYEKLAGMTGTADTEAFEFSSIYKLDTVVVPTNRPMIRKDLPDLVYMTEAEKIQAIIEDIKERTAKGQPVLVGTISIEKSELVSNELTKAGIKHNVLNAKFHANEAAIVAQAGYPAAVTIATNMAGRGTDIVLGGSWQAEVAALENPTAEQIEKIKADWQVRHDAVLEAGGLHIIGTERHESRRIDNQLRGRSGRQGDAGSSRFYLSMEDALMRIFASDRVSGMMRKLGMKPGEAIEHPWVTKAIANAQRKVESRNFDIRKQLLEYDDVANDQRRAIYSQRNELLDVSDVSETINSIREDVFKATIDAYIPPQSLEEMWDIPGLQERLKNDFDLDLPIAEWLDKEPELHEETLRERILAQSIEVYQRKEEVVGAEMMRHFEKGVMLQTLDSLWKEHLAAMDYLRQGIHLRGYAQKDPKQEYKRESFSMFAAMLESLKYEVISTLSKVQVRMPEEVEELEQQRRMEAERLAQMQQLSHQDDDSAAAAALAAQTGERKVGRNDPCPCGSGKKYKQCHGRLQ

[2] = biological target: T1, Ubiquitin-activating enzyme e1, putative (Leishmania donovani (strain BPK282A1)) (UniProt E9BSI1); assay: Leishmania donovani Ubiquitin Activating Enzyme (LdE1); assay type: functional; settings: 30 µM
T1 sequence (whole entry): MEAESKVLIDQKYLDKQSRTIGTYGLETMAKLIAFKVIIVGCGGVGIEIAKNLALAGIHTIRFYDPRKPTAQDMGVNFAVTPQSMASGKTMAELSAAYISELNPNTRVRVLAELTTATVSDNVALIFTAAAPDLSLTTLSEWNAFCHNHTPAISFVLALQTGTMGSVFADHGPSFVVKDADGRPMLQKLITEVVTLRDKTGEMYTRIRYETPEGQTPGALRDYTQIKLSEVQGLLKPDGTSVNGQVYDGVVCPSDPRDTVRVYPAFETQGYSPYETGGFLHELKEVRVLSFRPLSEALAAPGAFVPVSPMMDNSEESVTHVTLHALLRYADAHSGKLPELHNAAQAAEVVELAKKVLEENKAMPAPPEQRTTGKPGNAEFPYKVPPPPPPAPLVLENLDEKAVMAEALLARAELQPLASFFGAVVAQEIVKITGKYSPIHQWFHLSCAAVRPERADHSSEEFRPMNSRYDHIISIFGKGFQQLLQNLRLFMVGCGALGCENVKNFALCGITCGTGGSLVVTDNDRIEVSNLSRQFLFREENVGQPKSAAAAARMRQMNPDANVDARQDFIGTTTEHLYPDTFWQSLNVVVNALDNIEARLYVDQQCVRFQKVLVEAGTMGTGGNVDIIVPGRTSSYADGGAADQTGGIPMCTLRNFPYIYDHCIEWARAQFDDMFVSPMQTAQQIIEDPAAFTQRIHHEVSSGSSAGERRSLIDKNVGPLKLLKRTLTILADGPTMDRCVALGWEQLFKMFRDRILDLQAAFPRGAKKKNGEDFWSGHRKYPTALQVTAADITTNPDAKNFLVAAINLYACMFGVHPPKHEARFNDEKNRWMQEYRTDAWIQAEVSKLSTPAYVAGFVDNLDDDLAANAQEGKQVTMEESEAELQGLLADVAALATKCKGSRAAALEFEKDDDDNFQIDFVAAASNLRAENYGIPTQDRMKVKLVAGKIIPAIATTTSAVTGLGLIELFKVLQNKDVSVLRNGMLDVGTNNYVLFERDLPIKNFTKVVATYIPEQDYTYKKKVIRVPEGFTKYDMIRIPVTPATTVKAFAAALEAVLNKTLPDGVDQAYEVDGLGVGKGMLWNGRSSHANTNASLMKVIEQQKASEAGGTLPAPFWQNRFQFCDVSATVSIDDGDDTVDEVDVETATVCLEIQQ

[3] = biological target: Sialic acid-binding Ig-like lectin 9 (Homo sapiens) (UniProt Q9Y336); assay: Hs-Siglec9 ALPHAscreen SOP 20170721; settings: 10 µM
Sequence of Sialic acid-binding Ig-like lectin 9 (Homo sapiens) (Q9Y336 whole entry): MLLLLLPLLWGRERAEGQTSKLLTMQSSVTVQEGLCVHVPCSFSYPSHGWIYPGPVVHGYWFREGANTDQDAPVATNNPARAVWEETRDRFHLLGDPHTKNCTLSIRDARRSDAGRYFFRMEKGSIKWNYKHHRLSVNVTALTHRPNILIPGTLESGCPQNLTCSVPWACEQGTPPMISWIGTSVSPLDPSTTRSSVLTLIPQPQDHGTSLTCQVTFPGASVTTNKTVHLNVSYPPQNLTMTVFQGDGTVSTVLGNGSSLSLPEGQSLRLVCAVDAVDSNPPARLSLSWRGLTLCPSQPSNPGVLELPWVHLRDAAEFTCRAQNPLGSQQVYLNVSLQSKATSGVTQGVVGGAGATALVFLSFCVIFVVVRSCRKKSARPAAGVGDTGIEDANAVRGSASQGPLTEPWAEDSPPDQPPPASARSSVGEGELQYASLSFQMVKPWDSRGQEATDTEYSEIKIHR

Trypanosoma cruzi = assay: Trypanosoma cruzi phosphomannomutase and mannose-1-phosphate guanylyltransferase assay; assay type: functional; settings: 10 µM
[4] = biological target: T2, Arginase-2, mitochondrial (Homo sapiens) (UniProt P78540); assay: in vitro enzyme assay to detect the production of urea directly proportional to the activity of Arginase II; assay type: functional; settings: 33.3 µM; further: in the data most compounds retested in dose-response had high values
T2 sequence (whole entry): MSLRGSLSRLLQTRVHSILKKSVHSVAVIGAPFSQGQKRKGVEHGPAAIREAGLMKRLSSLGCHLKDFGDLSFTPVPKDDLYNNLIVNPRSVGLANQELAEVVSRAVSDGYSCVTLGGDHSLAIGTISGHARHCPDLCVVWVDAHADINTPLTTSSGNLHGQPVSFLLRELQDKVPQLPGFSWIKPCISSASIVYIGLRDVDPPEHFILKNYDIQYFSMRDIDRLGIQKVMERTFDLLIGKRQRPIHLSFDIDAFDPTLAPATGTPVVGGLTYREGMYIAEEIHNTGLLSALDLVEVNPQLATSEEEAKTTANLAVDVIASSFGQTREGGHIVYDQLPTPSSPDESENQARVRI

[5] = biological target: T3, Proteasome subunit beta (Trypanosoma cruzi) (UniProt O96673); assay: Trypanosoma cruzi proteasome chymotrypsin-like activity (TcProtChymo) assay.; further: in the data most compounds retested in dose-response had high values; assay type: functional; settings: 9.37 µM
T3 sequence (whole entry): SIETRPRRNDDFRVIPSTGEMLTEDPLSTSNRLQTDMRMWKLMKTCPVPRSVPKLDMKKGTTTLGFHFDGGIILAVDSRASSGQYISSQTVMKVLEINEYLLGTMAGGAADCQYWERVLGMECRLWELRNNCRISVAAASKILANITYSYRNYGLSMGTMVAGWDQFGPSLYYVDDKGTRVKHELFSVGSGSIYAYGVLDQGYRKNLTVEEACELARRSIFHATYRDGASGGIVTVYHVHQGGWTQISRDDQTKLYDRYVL

Homo sapiens = organism: Homo sapiens; assay: To identify inhibition of the IFN signalling (Jak-Stat) pathway via expression of an eGFP reporter gene under the control of an IFN-stimulated response element (ISRE) containing MxA promoter.; assay type: functional; settings: 30 µM
[6] = biological target: T4, Tyrosyl-tRNA synthetase, putative (Trypanosoma cruzi (strain CL Brener)) (UniProt Q4DSP6); assay: Trypanosoma cruzi tyrosyl tRNA synthetase (TcYRS) _High Tyrosine SOP; assay type: functional; settings: 30 µM; further: in the data most compounds retested in dose-response had high values
T4 sequence (whole entry): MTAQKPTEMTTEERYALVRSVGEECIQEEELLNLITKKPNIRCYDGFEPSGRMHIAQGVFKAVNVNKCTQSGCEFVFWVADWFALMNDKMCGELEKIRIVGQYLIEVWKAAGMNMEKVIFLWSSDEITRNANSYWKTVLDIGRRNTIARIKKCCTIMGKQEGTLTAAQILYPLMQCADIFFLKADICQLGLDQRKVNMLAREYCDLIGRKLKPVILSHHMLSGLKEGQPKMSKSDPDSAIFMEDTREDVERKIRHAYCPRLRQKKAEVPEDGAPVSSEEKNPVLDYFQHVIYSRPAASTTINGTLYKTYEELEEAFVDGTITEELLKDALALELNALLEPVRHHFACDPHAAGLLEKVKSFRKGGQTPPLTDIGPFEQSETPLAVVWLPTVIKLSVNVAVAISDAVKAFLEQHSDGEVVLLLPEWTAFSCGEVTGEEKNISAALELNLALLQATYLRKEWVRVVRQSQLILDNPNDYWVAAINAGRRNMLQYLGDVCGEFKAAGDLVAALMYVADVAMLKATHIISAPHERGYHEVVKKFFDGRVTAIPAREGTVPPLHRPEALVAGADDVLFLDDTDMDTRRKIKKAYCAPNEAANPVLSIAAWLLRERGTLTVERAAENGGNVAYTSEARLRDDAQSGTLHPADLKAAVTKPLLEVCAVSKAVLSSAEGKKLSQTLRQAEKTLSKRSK

[7] = biological target: T4, Tyrosyl-tRNA synthetase, putative (Trypanosoma cruzi (strain CL Brener)); assay: Trypanosoma cruzi tyrosyl tRNA synthetase (TcYRS) SOP; assay type: functional; settings: 30 µM
[8] = biological target: Chromo domain-containing protein 1 (Saccharomyces cerevisiae (strain ATCC 204508 / S288c) (Baker's yeast)) (UniProt P32657); assay: ScCHD-1 Enzyme Inhibition Assay; assay type: functional; settings: 30 µM; further: in the data most compounds retested in dose-response had high values
Sequence of Chromo domain-containing protein 1 (Saccharomyces cerevisiae (strain ATCC 204508 / S288c) (Baker's yeast)) (P32657 whole entry, the tested form may be a part): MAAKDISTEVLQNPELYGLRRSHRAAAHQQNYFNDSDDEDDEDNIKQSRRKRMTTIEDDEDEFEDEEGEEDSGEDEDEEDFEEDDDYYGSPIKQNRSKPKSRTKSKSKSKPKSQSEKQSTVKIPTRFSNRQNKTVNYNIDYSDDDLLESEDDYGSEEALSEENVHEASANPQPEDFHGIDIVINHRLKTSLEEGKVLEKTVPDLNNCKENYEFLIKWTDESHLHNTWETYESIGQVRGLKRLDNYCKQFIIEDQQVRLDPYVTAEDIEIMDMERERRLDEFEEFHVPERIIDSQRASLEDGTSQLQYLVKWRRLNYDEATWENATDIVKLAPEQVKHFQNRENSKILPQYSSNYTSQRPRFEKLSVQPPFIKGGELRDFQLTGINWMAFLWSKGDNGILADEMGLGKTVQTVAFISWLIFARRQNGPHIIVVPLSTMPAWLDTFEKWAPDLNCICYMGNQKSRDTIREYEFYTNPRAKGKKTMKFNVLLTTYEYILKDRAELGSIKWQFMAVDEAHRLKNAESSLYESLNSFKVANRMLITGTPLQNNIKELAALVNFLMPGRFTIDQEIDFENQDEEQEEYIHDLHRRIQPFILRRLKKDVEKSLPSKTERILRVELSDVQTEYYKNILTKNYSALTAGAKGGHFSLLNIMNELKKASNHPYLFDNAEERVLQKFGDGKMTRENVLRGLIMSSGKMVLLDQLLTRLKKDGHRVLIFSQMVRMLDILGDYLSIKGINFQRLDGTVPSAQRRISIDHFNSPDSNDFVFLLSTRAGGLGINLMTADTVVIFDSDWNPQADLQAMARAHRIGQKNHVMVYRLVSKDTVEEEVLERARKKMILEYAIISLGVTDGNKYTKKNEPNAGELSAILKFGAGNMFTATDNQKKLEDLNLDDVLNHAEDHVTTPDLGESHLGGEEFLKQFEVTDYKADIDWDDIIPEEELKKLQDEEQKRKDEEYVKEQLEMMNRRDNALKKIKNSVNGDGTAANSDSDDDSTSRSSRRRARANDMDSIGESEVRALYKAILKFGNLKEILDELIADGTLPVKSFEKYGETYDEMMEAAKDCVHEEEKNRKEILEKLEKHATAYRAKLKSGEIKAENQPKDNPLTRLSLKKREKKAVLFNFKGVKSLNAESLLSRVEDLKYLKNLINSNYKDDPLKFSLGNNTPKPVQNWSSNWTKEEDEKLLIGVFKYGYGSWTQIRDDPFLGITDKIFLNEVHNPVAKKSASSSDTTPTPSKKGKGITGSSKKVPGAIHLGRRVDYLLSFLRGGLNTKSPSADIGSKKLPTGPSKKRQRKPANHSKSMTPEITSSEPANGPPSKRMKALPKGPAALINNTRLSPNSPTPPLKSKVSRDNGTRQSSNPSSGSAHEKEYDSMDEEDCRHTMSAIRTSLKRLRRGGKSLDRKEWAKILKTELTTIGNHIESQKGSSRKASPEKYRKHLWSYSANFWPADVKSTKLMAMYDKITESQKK

Structure (SMILES)	Percent Effect [1] [%]	Percent Effect [2] [%]	Percent Effect [3] [%]	Percent Effect (Trypanosoma cruzi) [%]	Percent Effect [4] [%]	Percent Effect [5] [%]	Percent Effect (Homo sapiens) [%]	Percent Effect [6] [%]	Percent Effect [7] [%]	Percent Effect [8] [%]
CN1CCN(c2cc(CNC(=O)c3ccc(=O)[nH]n3)ccn2)CC1	-0.863	12.8	-10.3	-2.16	9.43	9.81	23.3	6.22	18.1	-2.33
CC(O)CNC(=O)NCc1cccnc1OC1CCCC1 (stereo not given)	-1.77	13.3	-3.55	-3.21	7.54	2.63	10.2	6.84	2.56	-11.2
Cc1cc(C)n(CC2CCCN2CCCS(N)(=O)=O)n1 (stereo not given)	-1.45	10.3	-5.77	7.61	4.1	18.3	20.4	3.35	18.1	-2.57
c1ccc(CNC2CCc3ncnn3C2)nc1 (stereo not given)	0.311	12.8	-14.6	-4.98	1.23	21.1	30.1	9.09	20.5	-2.61
CN(C)c1cc(CNC(=O)Nc2ccc(S(C)(=O)=O)nc2)ccn1	-1.24	10.3	-5.84	0.845	1.64	10.3	-0.626	6.22	25.3	-2.59
CC(C)c1nc(C2CCCN2CC(=O)Nc2ccc(Cl)cn2)no1 (stereo not given)	-10.5	18.7	16.2	5.62	-4.88	8.23	4.35	5.79	10.3	-14.8
CCC(NC(N)=O)c1ccccc1OCC(=O)N1CCCC1 (stereo not given)	-1.4	10.3	-13.8	-4.41	-4.92	9.81	16.9	5.26	18.1	-6
CCc1nc(CN(C)C2CCN(CCS(C)(=O)=O)C2)no1 (stereo not given)	-1.27	18.7	-4.89	0	-1.77	16.9	4.92	5.79	17.9	-5.25
CNC(=O)C1(c2cnccn2)CCCN1C(=O)c1ccccc1OC (stereo not given)	0.772	14.7	-7.91	-1.77	-3.98	9.36	17.4	-2.12	5	-18.1
O=C(c1cnccn1)N1CCCC2(COCCN(CC3CC3)C2)C1 (stereo not given)	-3.64	-1.3	-5.88	-2.43	-0.81	7.15	-2.31	-0.526	5.13	-0.986
CCCOCCCNc1nccc(-c2cn(C)nc2C)n1	-7.46	0	9.13	12.5	-3.85	13.7	36.5	5.85	17.1	-2.61
COC(=O)CC(c1ccc(OC)c(OC)c1)c1oc(C)cc(=O)c1O (stereo not given)	-11	2.7	0.92	-4.75	-10.1	4.45	14.4	-0.532	-2.44	-0.871
